Source: the supplement of paper PMC12024424
Structures can show the parent of a compound that is named as a salt.

system: Staphylococcus aureus Sa2 (MRSA, cystic fibrosis isolate); assay: growth reduction vs untreated control (OD550); higher = stronger antibacterial activity; settings: 0.1 mM; 24 h
Experimental: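 Single-dose screen of the MedChem Express Drug Repurposing Library (0.1 mM, 1% DMSO) against planktonic MRSA S. aureus Sa2 (CF isolate) in TSB in 96-well plates, 37 °C aerobic, 24 h. Assays were run in triplicate and repeated twice.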

SMILES	growth reduction [%]
CCCCCCCCOc1ccccc1C(=O)Nc1ccc(C(=O)OCC[N+](C)(CC)CC)cc1 [Otilonium (bromide)]	100
CC(C)(C)OC(=O)N[C@H]1CCCCC/C=C\[C@@H]2C[C@@]2(C(=O)NS(=O)(=O)C2CC2)NC(=O)[C@@H]2C[C@@H](OC(=O)N3Cc4cccc(F)c4C3)CN2C1=O [Danoprevir]	99.9
O=C(NCC12CC3CC(CC(C3)C1)C2)c1cc(CCCNCCCO)ccc1Cl [AZD9056 (hydrochloride)]	100
Cn1cc(-c2ccncc2)c(-c2ccc(OCc3ccc4ccccc4n3)cc2)n1 [Mardepodect (hydrochloride)]	100
CSc1ccc(C(=O)/C=C/c2cc(C)c(OC(C)(C)C(=O)O)c(C)c2)cc1 [Elafibranor]	91.6
Clc1ccc(COC(Cn2ccnc2)c2ccc(Cl)cc2Cl)cc1 (centres undefined) [Econazole (nitrate)]	100
COC1=C(OC)C(=O)C(CCCCCCCCCC[P+](c2ccccc2)(c2ccccc2)c2ccccc2)=C(C)C1=O [Mitoquinone (mesylate)]	100
CCCCN(CCCC)CCC(O)c1cc2c(Cl)cc(Cl)cc2c2cc(C(F)(F)F)ccc12 (centres undefined) [Halofantrine hydrochloride]	100
CN1C(C(=O)Nc2ccccn2)=C(O)c2sc(Cl)cc2S1(=O)=O [Lornoxicam]	97.2
CC(C)C[C@@H](C(=O)N[C@H](C(=O)OC1CCCC1)c1ccccc1)[C@H](O)C(=O)NO [Tosedostat]	100
Cc1cc(O[C@@H](CCC(F)(F)F)c2ccc(C(=O)NCCC(=O)O)cc2)cc(C)c1-c1ccc(C(C)(C)C)cc1 [Adomeglivant]	100
N=C(N)c1ccc(OCCCCCOc2ccc(C(=N)N)cc2)cc1 [Pentamidine (isethionate)]	100
O=C(O)Cc1ccccc1Nc1c(Cl)cccc1Cl [Diclofenac]	100
COc1cc(F)c(F)c(Nc2ccc(I)cc2F)c1NS(=O)(=O)C1(C[C@H](O)CO)CC1 [Refametinib]	100
COc1ccc2c(c1OCc1ccccc1)C[C@@H](C(=O)O)N(C(=O)C(c1ccccc1)c1ccccc1)C2 [Olodanrigan]	95.1
c1ccc(-c2ccc(C(c3ccccc3)n3ccnc3)cc2)cc1 (centres undefined) [Bifonazole]	100
CC(C)(C)NCC(O)COc1ccccc1C1CCCC1 (single isomer, unassigned; (+)) [(+)-Penbutolol]	91
O=C(NC(=Nc1cc(C(F)(F)F)[nH]n1)Nc1cc(F)cc(Cl)c1)c1cccc(Cl)c1 [Parimifasor]	100
Oc1c(Cl)cc(Cl)cc1Sc1cc(Cl)cc(Cl)c1O [Bithionol]	99.2
CCOc1cc2ncc(C#N)c(Nc3ccc(F)c(Cl)c3)c2cc1NC(=O)/C=C/CN(C)C [Pelitinib]	90.6
C[C@@H](NCCCc1cccc(C(F)(F)F)c1)c1cccc2ccccc12 [Cinacalcet (hydrochloride)]	100
CN(Cc1cnc2nc(N)nc(N)c2n1)c1ccc(C(=O)N[C@@H](CCC(=O)O)C(=O)O)cc1 [Methotrexate]	94.1
C=C[C@@H]1C[C@]1(NC(=O)[C@@H]1C[C@@H]2CN1C(=O)[C@H](C(C)(C)C)NC(=O)O[C@@H]1C[C@H]1CCCCCc1nc3ccc(OC)cc3nc1O2)C(=O)NS(=O)(=O)C1CC1 [Grazoprevir potassium salt]	97.2
C=CC(=O)Nc1cc(Nc2nccc(-c3cn(C4CC4)c4ccccc34)n2)c(OC)cc1N(C)CCN(C)C [Almonertinib (hydrochloride)]	100
Cc1ccc(C(=O)Nc2ccc(CN3CCN(C)CC3)c(C(F)(F)F)c2)cc1C#Cc1cnc2[nH]ncc2c1	100
N[C@@H](Cc1cc(I)c(Oc2cc(I)c(O)c(I)c2)c(I)c1)C(=O)O [L-Thyroxine (sodium salt pentahydrate)]	100
COc1cccc(OC)c1-c1cc(C(=O)NC2(C(=O)O)C3CC4CC(C3)CC2C4)nn1-c1ccnc2cc(Cl)ccc12 (centres undefined) [Meclinertant]	100
CC1(C)CC=C(c2nc(C3CC(C)(C)OC(C)(C)C3)ccc2NC(=O)c2nc(C#N)c[nH]2)CC1 [Edicotinib]	99.3
C=CC(=O)Nc1cc(Nc2nccc(-c3cn(C4CC4)c4ccccc34)n2)c(OC)cc1N(C)CCN(C)C [Almonertinib]	100
